aSyn 5UTR act – Activators working through SNCA 5'UTR binding (MLPCN). activity score, % (tested at 7.5 µM), hits read low. alpha-synuclein 5'UTR reporter, activators screen. AID 1814. 7.1% of 300,000 active; in the data active = activity score below about -60%
An asterisk follows results filed as active. These entries were drawn from the full list.

SMILES	aSyn 5UTR act
O=c1c(Cl)c(Cl)cnn1Cc1nnc(-c2ccc(Cl)cc2)o1	-179.2*
COc1ccc(C2CC2C(=O)c2ccccn2)cc1 (configuration not stated)	-72.9*
O=C(Nc1ccc(F)cc1)C1COc2ccccc2O1 (configuration not stated)	-71.6*
COc1ccc2nc(-c3ccccc3)[nH]c2c1	-70.7*
CCOC(=O)C1CCN(C(=O)c2cc3cc4cc(OC)ccc4nc3o2)CC1	-71.1*
CCN1CCN(c2ccc(NC(=O)c3cccc(F)c3)cc2Cl)CC1	-81.7*
CCOc1nc(C)ccc1-c1noc(-c2cccnc2)n1	-85.3*
COc1ccc(C(=O)Nc2nc3cc4c(cc3s2)OCCO4)c(OC)c1	-63.3*
CCOc1ccc(C(=O)Nc2nnc(SCC(=O)NCC3CCCO3)s2)cc1 (configuration not stated)	75.9
Cc1cccc2c1OCC/C2=N\NC(=O)COc1ccccc1	-86.4*
CCOC(=O)Cc1c(C)nc2c(-c3ccccc3)c(-c3ccccc3)[nH]n2c1=O	-84.9*
CC(C)(C)c1ccc(OCC(=O)Nc2ccc(-c3nc4cccnc4o3)cc2)cc1	-134.8*
CC(=O)Nc1nc(-c2ccc3c(c2)CCO3)cs1	-124.6*
Cc1cccc(/C(N)=N/OC(=O)Cc2cccs2)c1	-140.8*
Cc1ccccc1/C=N/NC(=O)c1sccc1C	-176.5*
N/C(=N\OC(=O)COc1ccccc1)c1ccccn1	-68.7*
Nc1cccc2c1C(=O)N(CCOc1ccc(F)cc1)C2=O	-117.9*
COC(=O)c1c(NC(=O)CCl)sc(C(=O)N2CCOCC2)c1C	-82.8*
Fc1cccc(/C=N/N=C/c2cccc(F)c2)c1	-62.1*
O=C(CCN1C(=O)/C(=C\c2ccccc2F)SC1=S)N1CCCCC1	-116.7*
O=C(Cc1ccc(-c2ccccc2)cc1)Nc1ccccn1	-117.5*
O=C(NCc1cccnc1)Nc1ccc(Cl)c(Cl)c1	-109.9*
Cc1cc(C)c(C#N)c(SCc2cn3ccccc3n2)n1	-87.5*
Cc1c2cnn(CC(=O)NC3CCCC3)c(=O)c2c(C)n1Cc1ccccc1	-100.3*
Cc1ccc(C)c(Cn2c(O)c(N=NC(=S)Nc3ccccc3F)c3ccccc32)c1	71.8
SMILES	aSyn 5UTR act
Cc1cccc(NC(=O)CCNC(=O)c2ccc(Br)cc2)c1	-92.6*
Cc1nc2c(cc(Oc3ccc(S(=O)(=O)N4CCOCC4)cn3)c3ccsc32)s1	-88.7*
COc1cc(/C=C2\COC/C(=C\c3cc(OC)c(OC)c(OC)c3)C2=O)cc(OC)c1OC	103.4
COc1ccc2cc3cc(C(=O)NC(C)C)oc3nc2c1	-142.0*
Cc1ccc2nc(N(CCCN(C)C)C(=O)c3cc(-c4cccs4)nc4ccccc34)sc2c1	67.1
COc1cc(OC)cc(C(=O)Nc2ccc(N3CCN(C(=O)c4cccs4)CC3)cc2)c1	-180.3*
O=C(CCl)NCc1cc(-c2ccc(Cl)cc2)no1	-65.3*
Cn1c(O)c(N=Nc2ccc(F)cc2)c2ccccc21	-62.0*
O=C1CCC/C(=N\NC(=O)c2ccc(COc3ccccc3-c3ccccc3)cc2)C1	-71.2*
Cc1ccc(NC(=O)C(C)N=C2NS(=O)(=O)c3ccccc32)cc1F (configuration not stated)	-95.7*
OCCN1CCN(CCCN2c3ccccc3Sc3ccc(C(F)(F)F)cc32)CC1	-65.2*
O=C(/C=C/c1ccc(Cl)cc1)NCCc1ccccc1	-66.5*
Nc1nc(-c2nc3ccccc3[nH]2)cs1	-86.2*
CCN1CCN(c2cc(C)c3cc(NC(=O)c4cc(OC)cc(OC)c4)ccc3n2)CC1	-97.8*
Cc1ccc2nc(-c3ccc(NC(=O)COCC(=O)O)cc3)sc2c1	-96.0*
O=C(OCc1nc2ccccc2s1)c1ccccc1O	-136.5*
COc1ccc(-c2nnc(-c3cccs3)o2)cc1OC	-148.4*
COc1ccc(C2=NN(C(C#N)c3ccc(OC)c(OC)c3)C(c3ccccc3)C2)cc1 (configuration not stated)	-172.2*
Cc1cc(C(=O)CSc2nc3ccccc3o2)c(C)n1CC1CCCO1 (configuration not stated)	-138.0*
C=CCOC(=O)C1=C(C)NC(SCC)=C(C#N)C1c1ccc(Cl)cc1 (configuration not stated)	67.0
O=C(C[n+]1cc(-c2ccc(F)cc2)n2c1CCC2)Nc1nc(-c2ccc(F)cc2)cs1	-63.0*
C=CCOC(=O)/C(=C/c1cccc2ccccc12)NC(=O)c1ccccc1	-258.1*
CSc1nc2ccc3nc(NC(=O)c4ccccc4)sc3c2s1	-317.6*
CC(=O)c1cccc(Nc2ccc(-c3ccccc3F)nn2)c1	-155.5*
Cc1ccc(C2Nc3ccccc3-c3nc4ccccc4n32)o1 (configuration not stated)	-104.3*
SMILES	aSyn 5UTR act
COc1cccc(CNc2nc3nc(C)c(Cl)c(C)n3n2)c1	-95.1*
COc1ccc(OCc2cc(C(=O)N3CCN(CC4CC4)CC3)no2)c(Cl)c1	-87.5*
COc1ccc(/C=N/Nc2nc(N)cc(Cl)n2)cc1OC	-74.5*
Cc1c(C(=O)Nc2cc(F)cc(F)c2)cnn1-c1ccccc1	-187.4*
Cn1c(CCNC(=O)c2ccccc2)nc2cc(NC(=O)c3ccco3)ccc21	-80.9*
N#C/C(=C(/O)CN1CCCC1)c1nc(-c2ccccc2)cs1	-115.2*
COc1ccc(N(Cc2cc3cc(OC)ccc3[nH]c2=O)S(=O)(=O)c2ccc(NC(C)=O)cc2)cc1	93.3
Cc1occc1C(=O)Nc1cc(C(C)(C)C)on1	-101.4*
Cc1cc2ccccn2c1C(=O)Nc1ccccc1	-109.1*
Cc1ccc(-c2nc3ccccc3n2C)o1	-154.6*
COc1ccc2nc3ccccc3nc2c1N	-67.4*
O=C(Nc1ccc2cn[nH]c2c1)c1ccccc1F	-224.3*
CCn1cc(Br)c(C(=O)Nc2ccccc2C(=O)OC)n1	-87.5*
CCN1Cc2c(/C=C/c3ccccc3)nc3ccc(OC)cc3c2N(c2cccc(Cl)c2)C1	-66.1*
Cc1ccc(-c2nc(C(=O)NCCCN3CCOCC3)cc3c2[nH]c2ccccc23)cc1	-64.5*
CCOC(=O)Nc1ccc2nc(N3CCCCCC3)sc2c1	-313.0*
COc1ccc(C2CC(c3ccc(Br)cc3)=NN2C(=S)Nc2ccccc2)cc1 (configuration not stated)	-78.1*
CCOC(=O)N1CCC(NC(=O)c2ccc3c(c2)sc2nc(-c4cccc(OC)c4)cn23)CC1	-212.8*
CCCC(O)(CCC)C(=O)NN(C(=O)CCl)c1ccccc1	-68.8*
Cc1ccc(OCCCN2CCOCC2)c([N+](=O)[O-])c1	-82.0*
O=C(/C=C/c1ccccc1F)c1ccoc1	-68.4*
O=C(/C=C\c1ccco1)Nc1nc(-c2ccccc2)cs1	-121.2*
CCOCC(=O)Nc1ccc(Br)c(C)c1	-120.4*
Cc1ccc(O)c(Nc2ncnc3ccccc23)c1	-95.5*
CCOc1cc(/C=C\c2[nH]c(=O)[nH]c(=O)c2[N+](=O)[O-])ccc1OC(C)CC (configuration not stated)	-67.0*
SMILES	aSyn 5UTR act
O=C(N/N=C\c1cc(Br)cs1)C1COc2ccccc2O1 (configuration not stated)	-126.5*
COc1ccccc1NC(=O)Nc1ccc2c(c1)CCC2	-126.2*
CC(=O)c1cc(C#N)c(SCc2ccccn2)nc1C	-113.6*
Fc1ccc2nc(Nc3ccccc3)sc2c1	-172.4*
COc1ccc(-c2ccc3c(N)c(C(=O)c4cccc(OC)c4)sc3n2)cc1	-71.2*
COC(=O)N1N=C(c2ccc(Br)cc2)CC1(O)C(F)(F)F (configuration not stated)	-125.7*
COc1ccc(/C=N\NC(=O)C2CCCC2)cc1Br	-95.1*
CC(=O)Nc1cc[n+](C(C)C(=O)c2ccc(Cl)cc2)cc1 (configuration not stated)	51.4
Nc1ccc2oc(-c3ccccc3Cl)nc2c1	56.6
Cn1c(C(=O)N/N=C/c2ccccc2)cc2ccccc21	-108.2*
COc1cc(/C=C/c2ccc3cccc(O)c3n2)cc(Br)c1OC	-81.1*
CCn1ccc(C(=O)Nc2ccccc2Cl)n1	-96.1*
Nc1ccc(S(=O)(=O)Nc2nccc(/C=C/c3ccc(Cl)cc3Cl)n2)cc1	-66.8*
O=C(CN1CCOCC1)Nc1nc2ccc([N+](=O)[O-])cc2s1	-62.3*
O=C(NC1CCCCC1)c1cc(-c2cccc(Cl)c2)on1	-235.5*
CC(C)(C)c1ccc(-c2nnc(N)o2)cc1	-154.1*
Nc1c(C(=O)C2CC2)sc2nc3c(cc12)CCC3	-161.4*
COc1ccc(N(C(=O)c2cnccn2)C(C(=O)NCc2ccccc2)c2ccc(O)cc2)cc1 (configuration not stated)	-75.9*

From PubChem
